Data from ChEMBL document CHEMBL2218924, “A broad activity screen in support of a chemogenomic map for kinase signalling research and drug discovery” (Biochem J, 2013).

Key:
[1] = target: Insulin receptor (Homo sapiens) (UniProt P06213); details: at 1 µM
[2] = target: Insulin receptor (Homo sapiens) (UniProt P06213); details: at 10 µM
[3] = target: T1, Serine/threonine-protein kinase TBK1 (Homo sapiens) (UniProt Q9UHD2); details: at 10 µM
T1 sequence (whole entry): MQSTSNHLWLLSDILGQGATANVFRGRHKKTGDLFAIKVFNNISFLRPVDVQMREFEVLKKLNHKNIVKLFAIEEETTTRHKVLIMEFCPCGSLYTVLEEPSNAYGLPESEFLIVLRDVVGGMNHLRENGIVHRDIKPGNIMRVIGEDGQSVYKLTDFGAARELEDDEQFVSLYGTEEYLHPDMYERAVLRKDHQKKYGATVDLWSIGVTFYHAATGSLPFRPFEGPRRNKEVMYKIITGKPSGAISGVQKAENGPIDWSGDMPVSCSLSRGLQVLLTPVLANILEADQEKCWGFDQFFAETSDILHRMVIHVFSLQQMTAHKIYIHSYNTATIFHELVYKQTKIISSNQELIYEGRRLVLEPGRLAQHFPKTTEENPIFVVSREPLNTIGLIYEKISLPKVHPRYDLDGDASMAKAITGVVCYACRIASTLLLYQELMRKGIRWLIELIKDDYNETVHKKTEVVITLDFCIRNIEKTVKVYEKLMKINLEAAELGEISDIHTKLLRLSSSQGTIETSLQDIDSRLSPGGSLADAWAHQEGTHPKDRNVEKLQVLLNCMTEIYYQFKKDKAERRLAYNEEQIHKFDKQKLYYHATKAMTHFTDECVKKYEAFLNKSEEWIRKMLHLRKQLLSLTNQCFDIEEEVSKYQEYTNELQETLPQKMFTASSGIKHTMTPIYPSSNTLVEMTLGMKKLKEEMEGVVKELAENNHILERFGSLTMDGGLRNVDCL

[4] = target: T2, Inhibitor of nuclear factor kappa-B kinase subunit alpha (Homo sapiens) (UniProt O15111); details: at 1 µM
T2 sequence (whole entry): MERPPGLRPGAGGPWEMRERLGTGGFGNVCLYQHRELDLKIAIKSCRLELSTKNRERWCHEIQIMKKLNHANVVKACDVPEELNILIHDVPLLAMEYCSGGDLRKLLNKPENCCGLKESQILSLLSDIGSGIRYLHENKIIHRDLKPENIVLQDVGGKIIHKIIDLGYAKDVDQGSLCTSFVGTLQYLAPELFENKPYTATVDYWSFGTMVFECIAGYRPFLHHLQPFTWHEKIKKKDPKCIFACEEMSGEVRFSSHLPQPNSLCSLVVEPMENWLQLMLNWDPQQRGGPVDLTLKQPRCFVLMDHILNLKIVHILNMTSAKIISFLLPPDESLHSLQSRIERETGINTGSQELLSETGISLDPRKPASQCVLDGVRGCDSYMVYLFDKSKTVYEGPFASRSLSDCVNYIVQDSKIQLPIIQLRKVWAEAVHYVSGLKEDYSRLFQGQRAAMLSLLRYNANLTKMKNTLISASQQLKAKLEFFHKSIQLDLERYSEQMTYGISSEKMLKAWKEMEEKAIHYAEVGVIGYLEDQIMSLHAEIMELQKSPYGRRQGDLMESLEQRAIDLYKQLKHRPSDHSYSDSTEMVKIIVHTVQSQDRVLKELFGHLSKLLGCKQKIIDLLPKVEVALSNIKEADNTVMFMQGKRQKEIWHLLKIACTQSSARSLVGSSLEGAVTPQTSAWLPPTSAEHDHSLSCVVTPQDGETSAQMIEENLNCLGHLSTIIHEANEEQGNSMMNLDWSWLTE

[5] = target: T2, Inhibitor of nuclear factor kappa-B kinase subunit alpha (Homo sapiens); details: at 10 µM
[6] = target: Insulin receptor (Homo sapiens) (UniProt P06213); details: at 1 µM; remark: listed apart in the source
[7] = target: Insulin receptor (Homo sapiens) (UniProt P06213); details: at 10 µM; remark: listed apart in the source
[8] = target: T3, Interleukin-1 receptor-associated kinase 4 (Homo sapiens) (UniProt Q9NWZ3); details: at 10 µM
T3 sequence (whole entry): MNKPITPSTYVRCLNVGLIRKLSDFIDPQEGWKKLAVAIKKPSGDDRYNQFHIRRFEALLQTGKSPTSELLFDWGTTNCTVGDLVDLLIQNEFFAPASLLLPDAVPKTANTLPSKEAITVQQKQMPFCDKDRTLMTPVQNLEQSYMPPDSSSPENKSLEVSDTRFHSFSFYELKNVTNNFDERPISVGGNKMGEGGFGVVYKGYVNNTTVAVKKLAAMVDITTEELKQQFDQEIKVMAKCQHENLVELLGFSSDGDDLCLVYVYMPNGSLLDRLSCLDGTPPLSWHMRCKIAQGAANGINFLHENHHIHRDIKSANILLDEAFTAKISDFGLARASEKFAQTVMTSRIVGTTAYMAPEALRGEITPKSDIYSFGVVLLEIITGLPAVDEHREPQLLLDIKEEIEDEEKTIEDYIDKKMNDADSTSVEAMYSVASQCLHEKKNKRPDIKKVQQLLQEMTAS

[9] = target: Insulin receptor-related protein (Homo sapiens) (UniProt P14616); details: at 1 µM
[10] = target: Insulin receptor-related protein (Homo sapiens) (UniProt P14616); details: at 10 µM
[11] = target: T4, TGF-beta receptor type-1 (Homo sapiens) (UniProt P36897); details: at 10 µM
T4 sequence (whole entry): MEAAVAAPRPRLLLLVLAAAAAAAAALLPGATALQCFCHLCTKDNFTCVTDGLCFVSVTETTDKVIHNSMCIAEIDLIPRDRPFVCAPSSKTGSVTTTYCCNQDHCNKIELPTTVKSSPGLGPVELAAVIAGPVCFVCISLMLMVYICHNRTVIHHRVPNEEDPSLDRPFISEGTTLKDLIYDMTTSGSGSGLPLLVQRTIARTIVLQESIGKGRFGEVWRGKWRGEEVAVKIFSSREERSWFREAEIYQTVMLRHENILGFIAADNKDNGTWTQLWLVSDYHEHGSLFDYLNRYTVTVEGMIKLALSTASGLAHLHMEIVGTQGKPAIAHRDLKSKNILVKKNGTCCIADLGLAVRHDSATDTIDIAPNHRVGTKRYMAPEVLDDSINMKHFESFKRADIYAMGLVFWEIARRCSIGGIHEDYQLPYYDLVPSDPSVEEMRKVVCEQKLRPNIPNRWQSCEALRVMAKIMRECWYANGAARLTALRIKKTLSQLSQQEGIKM

[12] = target: Interleukin-1 receptor-associated kinase 1 (Homo sapiens) (UniProt P51617); details: at 1 µM
[13] = target: Interleukin-1 receptor-associated kinase 1 (Homo sapiens) (UniProt P51617); details: at 10 µM
[14] = target: T3, Interleukin-1 receptor-associated kinase 4 (Homo sapiens); details: at 1 µM
[15] = target: T5, Tyrosine-protein kinase ITK/TSK (Homo sapiens) (UniProt Q08881); details: at 1 µM
T5 sequence (whole entry): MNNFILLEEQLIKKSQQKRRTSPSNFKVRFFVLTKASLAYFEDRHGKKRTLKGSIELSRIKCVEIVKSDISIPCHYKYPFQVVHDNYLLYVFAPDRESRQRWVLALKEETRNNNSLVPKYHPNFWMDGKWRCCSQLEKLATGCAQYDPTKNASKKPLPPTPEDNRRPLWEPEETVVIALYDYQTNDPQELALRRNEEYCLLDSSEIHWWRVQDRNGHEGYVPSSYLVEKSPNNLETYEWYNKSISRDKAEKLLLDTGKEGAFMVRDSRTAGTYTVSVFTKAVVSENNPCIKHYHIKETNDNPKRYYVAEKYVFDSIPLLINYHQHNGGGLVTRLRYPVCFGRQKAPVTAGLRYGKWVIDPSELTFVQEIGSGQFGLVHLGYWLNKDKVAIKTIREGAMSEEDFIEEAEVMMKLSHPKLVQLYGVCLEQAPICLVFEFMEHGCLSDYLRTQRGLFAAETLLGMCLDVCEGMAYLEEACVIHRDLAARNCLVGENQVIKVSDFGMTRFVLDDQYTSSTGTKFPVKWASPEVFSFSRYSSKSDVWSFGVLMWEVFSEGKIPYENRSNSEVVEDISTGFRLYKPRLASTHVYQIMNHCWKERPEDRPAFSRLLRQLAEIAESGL

[16] = target: T4, TGF-beta receptor type-1 (Homo sapiens); details: at 1 µM

Chain of Insulin receptor-related protein (Homo sapiens) (P14616 27-742 limits assumed): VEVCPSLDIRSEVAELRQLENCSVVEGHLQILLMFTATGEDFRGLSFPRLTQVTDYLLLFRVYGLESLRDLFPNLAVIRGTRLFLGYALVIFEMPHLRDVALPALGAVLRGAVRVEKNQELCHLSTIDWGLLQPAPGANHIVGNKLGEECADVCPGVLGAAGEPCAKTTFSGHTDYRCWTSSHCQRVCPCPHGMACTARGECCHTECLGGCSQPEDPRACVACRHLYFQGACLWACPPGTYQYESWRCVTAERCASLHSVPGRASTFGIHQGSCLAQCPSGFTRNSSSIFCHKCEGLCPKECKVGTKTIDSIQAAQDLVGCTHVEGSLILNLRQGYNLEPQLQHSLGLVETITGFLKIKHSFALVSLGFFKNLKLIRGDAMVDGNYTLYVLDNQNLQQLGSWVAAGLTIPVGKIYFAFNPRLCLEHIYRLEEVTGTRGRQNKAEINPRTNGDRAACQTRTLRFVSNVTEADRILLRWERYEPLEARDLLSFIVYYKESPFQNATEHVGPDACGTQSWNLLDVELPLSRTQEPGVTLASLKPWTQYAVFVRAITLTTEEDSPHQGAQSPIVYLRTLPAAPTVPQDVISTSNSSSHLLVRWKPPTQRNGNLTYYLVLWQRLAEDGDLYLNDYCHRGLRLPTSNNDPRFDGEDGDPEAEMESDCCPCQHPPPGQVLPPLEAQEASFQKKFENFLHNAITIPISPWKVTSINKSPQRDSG
Chain of Insulin receptor-related protein (Homo sapiens) (P14616 747-1297 limits assumed): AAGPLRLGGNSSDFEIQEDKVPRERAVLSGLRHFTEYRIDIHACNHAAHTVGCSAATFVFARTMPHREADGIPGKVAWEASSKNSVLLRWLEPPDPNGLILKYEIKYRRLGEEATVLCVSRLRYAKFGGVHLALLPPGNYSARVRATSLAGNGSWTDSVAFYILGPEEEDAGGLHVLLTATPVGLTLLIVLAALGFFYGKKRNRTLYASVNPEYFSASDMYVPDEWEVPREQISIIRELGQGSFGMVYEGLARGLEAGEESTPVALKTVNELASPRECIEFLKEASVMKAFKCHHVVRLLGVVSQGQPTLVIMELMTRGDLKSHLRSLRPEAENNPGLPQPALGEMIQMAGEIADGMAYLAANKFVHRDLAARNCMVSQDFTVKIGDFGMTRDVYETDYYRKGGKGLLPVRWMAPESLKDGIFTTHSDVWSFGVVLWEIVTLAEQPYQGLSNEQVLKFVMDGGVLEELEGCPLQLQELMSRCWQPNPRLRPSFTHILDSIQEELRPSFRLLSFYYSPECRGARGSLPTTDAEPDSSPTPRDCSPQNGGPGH
Chain of Insulin receptor (Homo sapiens) (P06213 28-758 limits assumed): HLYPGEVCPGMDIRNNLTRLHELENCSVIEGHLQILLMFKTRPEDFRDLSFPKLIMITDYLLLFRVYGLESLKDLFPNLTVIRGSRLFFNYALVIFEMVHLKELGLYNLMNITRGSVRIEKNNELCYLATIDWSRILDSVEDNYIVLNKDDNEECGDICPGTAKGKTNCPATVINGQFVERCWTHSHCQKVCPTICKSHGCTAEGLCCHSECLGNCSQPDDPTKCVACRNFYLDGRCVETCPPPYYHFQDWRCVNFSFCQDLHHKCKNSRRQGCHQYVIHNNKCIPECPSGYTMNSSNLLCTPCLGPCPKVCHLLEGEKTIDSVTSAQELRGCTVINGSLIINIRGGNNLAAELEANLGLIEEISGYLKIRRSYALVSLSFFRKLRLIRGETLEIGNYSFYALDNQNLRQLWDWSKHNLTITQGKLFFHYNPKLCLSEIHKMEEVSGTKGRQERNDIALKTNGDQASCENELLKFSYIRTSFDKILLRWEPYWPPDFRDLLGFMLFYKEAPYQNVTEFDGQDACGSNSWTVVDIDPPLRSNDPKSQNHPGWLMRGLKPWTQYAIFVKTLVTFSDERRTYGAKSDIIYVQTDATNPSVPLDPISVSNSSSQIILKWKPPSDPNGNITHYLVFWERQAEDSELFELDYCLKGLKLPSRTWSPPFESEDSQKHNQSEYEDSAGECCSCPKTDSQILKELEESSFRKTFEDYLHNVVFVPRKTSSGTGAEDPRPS
Chain of Insulin receptor (Homo sapiens) (P06213 763-1382 limits assumed): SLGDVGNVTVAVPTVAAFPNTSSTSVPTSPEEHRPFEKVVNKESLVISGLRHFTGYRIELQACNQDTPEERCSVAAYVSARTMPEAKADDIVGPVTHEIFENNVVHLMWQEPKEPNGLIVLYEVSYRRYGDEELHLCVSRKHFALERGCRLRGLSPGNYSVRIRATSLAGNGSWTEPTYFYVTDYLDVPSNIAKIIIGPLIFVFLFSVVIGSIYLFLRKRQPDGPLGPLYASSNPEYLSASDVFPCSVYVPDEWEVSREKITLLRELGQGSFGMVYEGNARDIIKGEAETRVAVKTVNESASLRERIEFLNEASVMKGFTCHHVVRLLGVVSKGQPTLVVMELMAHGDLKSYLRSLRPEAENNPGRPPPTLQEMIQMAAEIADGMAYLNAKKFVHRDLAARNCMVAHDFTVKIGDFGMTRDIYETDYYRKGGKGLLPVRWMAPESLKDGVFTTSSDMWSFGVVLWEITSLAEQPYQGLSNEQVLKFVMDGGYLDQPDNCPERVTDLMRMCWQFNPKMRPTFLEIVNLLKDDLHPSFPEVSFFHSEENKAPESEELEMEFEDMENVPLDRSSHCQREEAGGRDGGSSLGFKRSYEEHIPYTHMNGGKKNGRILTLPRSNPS
Chain of Interleukin-1 receptor-associated kinase 1 (Homo sapiens) (P51617 whole entry, looked up): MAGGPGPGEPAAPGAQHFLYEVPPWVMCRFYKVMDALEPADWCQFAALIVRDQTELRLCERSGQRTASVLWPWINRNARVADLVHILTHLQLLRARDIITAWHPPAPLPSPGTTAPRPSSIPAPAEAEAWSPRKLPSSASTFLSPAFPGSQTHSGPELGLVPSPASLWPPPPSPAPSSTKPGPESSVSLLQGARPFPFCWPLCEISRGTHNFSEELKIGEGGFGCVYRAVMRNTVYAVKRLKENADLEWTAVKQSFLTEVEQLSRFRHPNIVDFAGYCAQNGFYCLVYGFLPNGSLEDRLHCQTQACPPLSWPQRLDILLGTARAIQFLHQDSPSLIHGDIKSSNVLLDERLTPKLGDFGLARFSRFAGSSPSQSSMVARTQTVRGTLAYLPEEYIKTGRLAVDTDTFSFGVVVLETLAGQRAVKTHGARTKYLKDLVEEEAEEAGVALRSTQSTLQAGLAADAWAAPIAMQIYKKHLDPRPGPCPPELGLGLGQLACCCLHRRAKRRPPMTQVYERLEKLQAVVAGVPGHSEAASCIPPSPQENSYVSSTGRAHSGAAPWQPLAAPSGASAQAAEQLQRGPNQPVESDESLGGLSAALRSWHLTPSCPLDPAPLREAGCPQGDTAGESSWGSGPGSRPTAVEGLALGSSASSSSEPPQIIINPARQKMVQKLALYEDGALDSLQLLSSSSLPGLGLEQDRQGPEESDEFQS

| SMILES | residual activity [1] [%] | residual activity [2] [%] | residual activity [3] [%] | residual activity [4] [%] | residual activity [5] [%] | residual activity [6] [%] | residual activity [7] [%] | residual activity [8] [%] | residual activity [9] [%] | residual activity [10] [%] | residual activity [11] [%] | residual activity [12] [%] | residual activity [13] [%] | residual activity [14] [%] | residual activity [15] [%] | residual activity [16] [%] |
| --- | --- | --- | --- | --- | --- | --- | --- | --- | --- | --- | --- | --- | --- | --- | --- | --- |
| CN([C@@H](Cc1ccc(OS(=O)(=O)c2cccc3cnccc23)cc1)C(=O)N1CCN(c2ccccc2)CC1)S(=O)(=O)c1cccc2cnccc12 | 134 | 84 |  |  |  |  |  |  |  |  |  |  |  |  |  |  |
| NCCNc1ncc(C(N)=O)c(Nc2cccc(C(F)(F)F)c2)n1 | 115 | 77 | 54 | 104 | 66 | 74 | 34 | 51 | 142 | 55 |  |  |  |  |  |  |
| O=c1c(-c2ccc(F)cc2)c(-c2ccncc2)[nH]n1-c1ccc(Cl)cc1 |  |  |  | 131 |  |  |  |  |  |  | 30 |  |  |  |  |  |
| CCOC(=O)c1c(C)[nH]c(/C=C2\C(=O)Nc3ccccc32)c1C | 93 | 96 | 85 | 96 | 88 | 84 | 93 | 49 | 93 | 81 |  | 94 | 99 | 97 | 79 |  |
| N#C/C(=C\c1ccc(O)c(O)c1)C(=O)NCc1ccccc1 |  | 89 | 65 | 104 | 89 | 100 | 85 | 100 | 88 | 85 |  |  | 81 |  | 104 | 81 |
